Bioassay records as filed in PubChem.
PNC assembly inh – inhibitors of perinucleolar compartment assembly; PC3M PTB-GFP, PNC prevalence imaging, 16 h; active compounds read low; activity change (PNC), negative = inhibition, % at 10 µM; actives 3.1% (n = 140,000); AID 2417;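 active = readout at or below -70, meaning at least 70% loss of cells showing the perinucleolar compartment, a nuclear body marking cancer cells; inconclusive = readout between -30 and a set limit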
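Compounds are pinned in duplicate onto adhered PC3M cells stably expressing GFP-tagged PTB and incubated 16 h at 37 C. Cells are then fixed, nuclei stained with Hoechst, and PNC-positive cells counted.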
IMPase inh – membrane-permeable compound that blocks inositol monophosphatase. 120,000 tested, under 10 active. inhibition (IP1 accumulation), % at 46.1 µM. CHO-M1 cells, IP1 accumulation, HTRF TR-FRET ratio. AID 901. P97697; active = well fitted curve in the direction sought with a large enough effect in the signal ratio, not every such curve was filed as active; inconclusive = small, poorly fitted or top-dose-only effect, or a change in a side signal; inactive = no such curve, though single readings can be large or run the other way; the % refers to the signal ratio;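 note: cells stimulated with carbachol in lithium chloride buffer; higher means more IMPase inhibition seen as more IP1 and lower FRET ratio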
Target sequence (P97697 whole entry, looked up): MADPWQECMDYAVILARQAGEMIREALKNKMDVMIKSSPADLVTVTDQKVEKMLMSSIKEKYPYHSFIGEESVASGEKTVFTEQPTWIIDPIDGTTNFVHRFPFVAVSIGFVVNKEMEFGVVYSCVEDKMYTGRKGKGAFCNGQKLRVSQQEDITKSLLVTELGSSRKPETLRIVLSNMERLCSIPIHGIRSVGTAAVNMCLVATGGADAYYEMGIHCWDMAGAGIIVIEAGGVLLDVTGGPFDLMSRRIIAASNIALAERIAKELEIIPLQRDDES
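Elevated IP1 in lysates lowers TR-FRET signal (665/620 ratio and 620 channel reported). Cells were CHO-M1, given carbachol (50 uM as added) plus 50mM LiCl, pH 7.4, 30 min, 37C; compounds titrated up to 46 uM; AC50 by Hill equation.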
ALDH1A1 block – inhibitors of human aldehyde dehydrogenase 1A1; Potency, µM (top dose mostly 75.3 µM), usual class: inhibitors; Purified ALDH1A1, NADH fluorescence, propionaldehyde substrate; P00352; actives 7.3% (n = 220,000); AID 1030
HPGD block – blocks human HPGD enzyme activity. P15428. purified HPGD, NADH fluorescence kinetic, PGE2 substrate. Potency, µM, actives largely listed as inhibitors. actives 4.3% (n = 150,000). AID 894
Target sequence (P15428 whole entry, looked up): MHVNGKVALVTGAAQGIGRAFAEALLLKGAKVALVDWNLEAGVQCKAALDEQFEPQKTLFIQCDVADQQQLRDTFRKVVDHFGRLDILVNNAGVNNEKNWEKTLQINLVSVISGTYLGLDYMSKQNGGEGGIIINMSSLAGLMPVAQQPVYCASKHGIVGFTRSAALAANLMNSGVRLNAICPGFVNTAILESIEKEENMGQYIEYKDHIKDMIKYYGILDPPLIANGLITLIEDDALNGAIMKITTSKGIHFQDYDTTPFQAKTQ
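20 nM HPGD preincubated 15 min at room temperature with compound in 50 mM Tris-HCl pH 8, 0.01% Tween 20. Started with 1 mM NAD+ and 30 uM prostaglandin E2; NADH fluorescence (360/450 nm) read 5 times over 30-s intervals, last minus first.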
IMPase Li cell – membrane-permeable IMPase blocker, potentiated with lithium; CHO-M1 cells, IP1 TR-FRET (IP-One), carbachol + lithium; Potency, µM (series often up to 59.4 µM), actives largely listed as inhibitors; actives 0.35% (n = 210,000); AID 1457; active = well fitted inhibition curve with a large enough effect; inconclusive = small, poorly fitted or top-dose-only effect; inactive = no such curve, though single readings can be large or run the other way;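 note: IP1 builds up when IMPase is blocked and the TR-FRET signal falls; nearly all actives have a fitted effect of over 50% in size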
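CHO-M1, 2000 cells/well, 16–30 h culture; cpd + low Li+, 30 min 37C; lysis with d2-IP1/Eu-anti-IP1 Ab, 10 min RT; TR-FRET 665/620 ratio and 620 channel; AC50 via Hill.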
Of the large screens only hits and unclear results are named; the others gave an inactive call. The list is not random: actives were taken first. Their share in the collection is about 11%. Unless noted, calls come from the whole dose curve; as a rule, active = well fitted inhibition curve with a large enough effect (not every such curve was filed as active); inconclusive = small, poorly fitted or top-dose-only effect, or another doubt; inactive = no such curve, though single readings can be large or run the other way.

O=C(C1CCN(S(=O)(=O)N2CCCC2)CC1)N1CCCCC1	none
COc1ccc(NC(=S)NC(NC(=O)c2ccc(Cl)cc2Cl)C(Cl)(Cl)Cl)c([N+](=O)[O-])c1 (configuration not stated)	ALDH1A1 block 22µM
Cc1ccc(C(=O)C2=C(O)C(=O)N(c3ncccn3)C2c2ccc(Cl)cc2)o1 (configuration not stated)	IMPase inh inconclusive, ALDH1A1 block inconclusive, IMPase Li cell 13µM
COCCCn1c(=O)/c(=C\c2ccccc2OC(F)F)s/c1=C(/C#N)C(N)=O	none (no result: PNC assembly inh, IMPase inh, HPGD block)
CCn1c(=O)cc(SCC(=O)N2CCCCC2)c2ccccc21	IMPase inh inconclusive, ALDH1A1 block 20µM, HPGD block 7.9µM
FC(F)(F)c1ccc(N2CCN(c3ncnc4c3nnn4Cc3ccccc3Cl)CC2)cc1	ALDH1A1 block inconclusive, HPGD block inconclusive
CC1CCCC/C1=N\NC(=S)NCCc1ccccc1 (configuration not stated)	ALDH1A1 block 14.1µM (no result: PNC assembly inh, IMPase inh, HPGD block)
O=C(NN1C(=O)/C(=C\c2ccc(O)c([N+](=O)[O-])c2)SC1=S)c1ccccc1Cl	ALDH1A1 block 14µM (no result: PNC assembly inh, IMPase inh, HPGD block, IMPase Li cell)
CC(=O)NC(Cc1cccc(C)c1)C(=O)NC1CCN(C(=O)c2ccc([N+](=O)[O-])cc2)CC1 (configuration not stated)	none
O=C(NNS(=O)(=O)c1ccc(Cl)cc1)c1cnn(-c2ccccc2)c1-n1cccc1	ALDH1A1 block 2µM
COc1ccc(CNC(=O)COC(=O)CCOc2ccccc2)cc1	ALDH1A1 block inconclusive (no result: IMPase inh)
COc1ccc(CNc2nc(NCc3ccc(OC)cc3)n(C(=O)c3ccccc3[N+](=O)[O-])n2)cc1	ALDH1A1 block 20µM
CCc1nnc2c3ccccc3nc(Nc3ccc(F)c(Cl)c3)n12	none (no result: PNC assembly inh, ALDH1A1 block, HPGD block, IMPase Li cell)
Cc1ccc(-n2cc(CNCCN3CCOC3=O)c(-c3cccc(C)c3)n2)cc1	ALDH1A1 block 7.1µM (no result: PNC assembly inh, IMPase inh, HPGD block)
CC1=CC(=C(C#N)C#N)C=C(C)N1CCC(C)C	ALDH1A1 block 28µM (no result: PNC assembly inh, IMPase inh, HPGD block)
CC1(C)CC(=O)C(C=NC2CCCCC2)=C(O)C1	none
Cc1cccc(NC(=O)c2ccccc2-c2ccccc2)c1	none (no result: PNC assembly inh, IMPase inh, HPGD block)
CC(C)OC(=O)c1ccc(COC(=O)c2cccc(-c3nnc(-c4ccccc4)o3)c2)cc1	PNC assembly inh inconclusive
CCOC(=O)C1=C(C)NC2=C(C1c1ccc([N+](=O)[O-])cc1)S(=O)(=O)c1ccccc12 (configuration not stated)	ALDH1A1 block 2.5µM
CCCCNC(=S)N(C)/N=C/c1ccccc1C(=O)O	none
COc1cccc(-c2cncnc2NCc2cccc(C)c2)c1	ALDH1A1 block inconclusive (no result: PNC assembly inh, IMPase inh, HPGD block)
C=C1C(=O)OC2C[C@@]3(C)CCCC(=C)[C@@H]3CC12 (some centres not stated)	none (no result: PNC assembly inh)
CCn1c(SCC(=O)N/N=C/c2ccc(C)o2)nnc1-c1ccccc1	ALDH1A1 block 11µM, HPGD block inconclusive
CCCCn1c(SCC(=O)N2CCCc3ccccc32)nc2c1c(=O)n(C)c(=O)n2C	none
O=C(Nc1cccc(F)c1)N1CC2(CCN(C(=O)c3ccco3)CC2)C1	ALDH1A1 block 11.2µM (no result: PNC assembly inh, IMPase inh)
N=C(N)N	none (no result: PNC assembly inh, IMPase inh)
C=CCn1c(CCNC(=O)c2cccs2)nnc1SCC(=O)Nc1cccc(Cl)c1C	PNC assembly inh inconclusive, ALDH1A1 block 10µM
O=c1nc2s/c(=C\c3ccco3)c(=O)n2nc1Cc1ccc(F)cc1	IMPase inh inconclusive
CCOc1ccccc1/C=C(/NC(=O)c1ccccc1)C(=O)N(CC)CC	none
CCCN(C(=O)CCc1nc(-c2ccc(OC)cc2)no1)c1ccccc1F	none (no result: PNC assembly inh, ALDH1A1 block, HPGD block, IMPase Li cell)
COc1ccc(C(Nc2ccccn2)c2oc(CO)cc(=O)c2O)cc1 (configuration not stated)	ALDH1A1 block inconclusive, HPGD block inconclusive (no result: IMPase inh)
COCOc1ccc(Br)cc1C(=O)[C@H]1O[C@H]1c1cccc(OC)c1	none (no result: PNC assembly inh, IMPase inh, HPGD block, IMPase Li cell)
CCCC(C)NNC(=O)c1cc2ccccc2[nH]1 (configuration not stated)	HPGD block 13µM
